Experimental data from PubChem BioAssay AID1159580 (chemical genetic matrix, 2015).
Values joined by “and” are separate entries in the source; they are usually repeats but may differ in a detail not shown here. Equal values may be shown once. Among all 5,500 compounds or so, about 2,000 (36%) were called active. Not shown: some 18% with an inconclusive outcome. No stated cut-off is given here; in the data, active means normalized growth mostly below about 0.91 (no sharp cut-off); inconclusive means no clear call, values can overlap the other calls; inactive means mostly above about 0.92. Some of the results follow.

Assay: chemical genetic growth profiling, strain panel (AID 1159580);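 further: tested at 20 µM; growth read once vehicle control cultures reached saturation at 30 °C; 1 = growth at the plate median or of vehicle wells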
Details: S. cerevisiae deletion strains, growth OD

Measured: normalized growth

Cc1cc(=O)oc2c(O)c(O)ccc12
inactive: locus YAL021C, strain ccr4, stronger effect = lower value 0.981 | locus YAL026C, strain drs2, stronger effect = lower value 0.967 | locus YAL030W, strain snc1, stronger effect = lower value 0.964 | locus YBL061C, strain skt5, stronger effect = lower value 0.966 | locus YBR009C, strain hhf1, stronger effect = lower value 0.966 | locus YBR021W, strain FUR4, stronger effect = lower value 0.975 | locus YBR023C, strain chs3, stronger effect = lower value 0.975 | locus YBR171W, strain sec66, stronger effect = lower value 0.975 | locus YBR229C, strain ROT2, stronger effect = lower value 1 | locus YBR231C, strain swc5, stronger effect = lower value 0.978 | locus YBR279W, strain paf1, stronger effect = lower value 0.973 | locus YCL011C, strain gbp2, stronger effect = lower value 0.958 | locus YCL016C, strain dcc1, stronger effect = lower value 0.972 | locus YCL029C, strain bik1, stronger effect = lower value 0.999 | locus YCL061C, strain MRC1, stronger effect = lower value 0.992 | locus YCL069W, strain vba3, stronger effect = lower value 0.976 | locus YCR088W, strain abp1, stronger effect = lower value 0.965 | locus YDL005C, strain med2, stronger effect = lower value 0.958 | locus YDL035C, strain GPR1, stronger effect = lower value 1.01 | locus YDL040C, strain nat1, stronger effect = lower value 0.98 | locus YDL074C, strain BRE1, stronger effect = lower value 0.993 | locus YDL101C, strain DUN1, stronger effect = lower value 1.01 | locus YDL134C, strain PPH21, stronger effect = lower value 1.02 | locus YDL185W, strain tfp1, stronger effect = lower value 1 | locus YDL192W, strain arf1, stronger effect = lower value 1 | locus YDR001C, strain nth1, stronger effect = lower value 0.968 | locus YDR069C, strain doa4, stronger effect = lower value 0.963 | locus YDR101C, strain arx1, stronger effect = lower value 1.02 | locus YDR137W, strain rgp1, stronger effect = lower value 0.94 | locus YDR150W, strain NUM1, stronger effect = lower value 1.01 | locus YDR159W, strain sac3, stronger effect = lower value 0.967 | locus YDR162C, strain NBP2, stronger effect = lower value 1.02 | locus YDR195W, strain ref2 0.913 | locus YDR297W, strain sur2, stronger effect = lower value 0.979 | locus YDR318W, strain mcm21, stronger effect = lower value 0.993 | locus YDR334W, strain swr1, stronger effect = lower value 0.968 | locus YDR335W, strain msn5, stronger effect = lower value 0.981 | locus YDR388W, stronger effect = lower value 0.994 | locus YDR392W, strain spt3, stronger effect = lower value 0.973 | locus YDR502C, strain sam2, stronger effect = lower value 1 | locus YEL003W, strain gim4, stronger effect = lower value 0.976 | locus YEL037C, strain rad23, stronger effect = lower value 0.934 | locus YEL061C, strain CIN8 (second series), stronger effect = lower value 0.952 | locus YEL061C, strain CIN8, stronger effect = lower value 1 | locus YER015W, strain faa2, stronger effect = lower value 1 | locus YER016W, strain bim1, stronger effect = lower value 0.986 | locus YER110C, stronger effect = lower value 0.993 | locus YER111C, strain swi4, stronger effect = lower value 0.957 | locus YER155C, strain BEM2 (second series), stronger effect = lower value 0.987 | locus YER155C, strain BEM2, stronger effect = lower value 1.01 | locus YER167W, strain BCK2, stronger effect = lower value 1.01 | locus YFR010W, strain ubp6, stronger effect = lower value 0.947 | locus YGL078C, strain dbp3, stronger effect = lower value 1 | locus YGL086W, strain mad1, stronger effect = lower value 0.991 | locus YGL167C, strain pmr1, stronger effect = lower value 0.943 | locus YGL173C, strain kem1, stronger effect = lower value 0.987 | locus YGL227W, strain vid30, stronger effect = lower value 0.962 | locus YGL240W, strain doc1, stronger effect = lower value 0.979 | locus YGL248W, strain PDE1, stronger effect = lower value 1.01 | locus YGL253W, strain hxk2, stronger effect = lower value 0.974 | locus YGR135W, strain pre9, stronger effect = lower value 0.988 | locus YGR229C, strain SMI1, stronger effect = lower value 1 | locus YGR252W, strain gcn5, stronger effect = lower value 0.977 | locus YHR013C, strain ard1, stronger effect = lower value 0.942 | locus YHR027C, strain rpn1, stronger effect = lower value 0.973 | locus YHR030C, strain SLT2, stronger effect = lower value 1 and 0.999 | locus YHR079C, strain IRE1 (second series), stronger effect = lower value 1 | locus YHR079C, strain IRE1, stronger effect = lower value 0.983 | locus YHR094C, strain hxt1, stronger effect = lower value 1.02 | locus YHR129C, strain ARP1, stronger effect = lower value 1 | locus YHR142W, strain chs7, stronger effect = lower value 0.973 | locus YHR200W, strain rpn10, stronger effect = lower value 1.02 | locus YIL066C, strain RNR3, stronger effect = lower value 1.02 | locus YIL073C, strain SPO22, stronger effect = lower value 1.03 | locus YIL125W, strain kgd1, stronger effect = lower value 0.975 | locus YIR030C, strain dcg1, stronger effect = lower value 1 | locus YJL092W, strain hpr5, stronger effect = lower value 0.978 | locus YJL095W, strain BCK1 (second series), stronger effect = lower value 0.988 | locus YJL095W, strain BCK1, stronger effect = lower value 0.98 and 0.997 | locus YJL115W, strain asf1, stronger effect = lower value 0.975 | locus YJL129C, strain trk1, stronger effect = lower value 0.972 | locus YJL134W, strain LCB3, stronger effect = lower value 1.01 | locus YJL154C, strain vps35, stronger effect = lower value 0.976 | locus YJL164C, strain tpk1, stronger effect = lower value 0.985 | locus YJL166W, strain qcr8, stronger effect = lower value 1 | locus YJL168C, strain set2, stronger effect = lower value 0.993 | locus YJL187C, strain SWE1 (second series), stronger effect = lower value 1 | locus YJL187C, strain SWE1, stronger effect = lower value 0.976
